Activity calls are given as the source filed them.
Assays:
[1] = system: Plasmodium falciparum Sir2 (PF13_0152, Sir2A); experiment: pfSir2 binders on small-molecule microarrays, primary screen, biochemical, small-molecule microarray, 635 nm fluorescence (AID 1098); details: small-molecule microarray binding, fluorescence 635 nm; higher = more signal;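 note: score merges spot fluorescence intensity with its signal-to-noise ratio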
[2] = small-molecule microarray binders of probe aDKK1, primary screen, biochemical, biotinylated probe, 635/667 nm fluorescence (AID 1099); details: higher = more signal;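 note: score merges 667nm spot fluorescence with signal to noise across triplicate slides; reference of the scale not given here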
[3] = small-molecule microarray binders of probe aCHRDL2, primary screen, biochemical, biotinylated probe, 635/667 nm fluorescence (AID 1100); details: higher = more signal
[4] = splicing luciferase reporter signal modulators, primary screen, spliceosome inhibition project, cell-based, HEK293, splice +/- reporter (AID 1101); details: luminescence, 24 h, higher = more signal, called active from +8 up or from −8 down;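 note: HEK293 cells carrying a splicing-competent luciferase reporter gene; test concentration not given here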
[5] = target: Fibroblast growth factor 10 (Homo sapiens) (UniProt O15520); experiment: FGF10 binders on small-molecule microarrays, primary screen, biochemical, small-molecule microarray, 635 nm fluorescence (AID 1102); details: FGF10 binding, fluorescence 635 nm, higher = more signal
[6] = system: glycogen synthase kinase-3 (GSK3A per assay name; protocol says GSK3B); experiment: GSK3 binders on small-molecule microarrays, primary screen, biochemical, small-molecule microarray, 635 nm fluorescence, GSK3A (AID 1103); details: small-molecule microarray binding, fluorescence 635 nm; higher = more signal; note: the record names both GSK3A and GSK3B
[7] = target: Epidermal growth factor receptor (Homo sapiens) (UniProt P00533); experiment: EGFR binders on small-molecule microarrays, primary screen, biochemical, small-molecule microarray, 635 nm fluorescence (AID 1104); details: EGFR binding, higher = more signal;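 note: score merges 667 nm emission intensity with spot signal to noise over triplicate slides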
[8] = target: Follistatin-related protein 3 (Homo sapiens) (UniProt O95633); experiment: FSTL3 binders on small-molecule microarrays, primary screen, biochemical, small-molecule microarray, 635 nm fluorescence (AID 1105); details: FSTL3 binding, higher = more signal;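 note: score merges emission near 667 nm and signal to noise per printed spot across three slides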
[9] = target: Dickkopf-related protein 1 (Homo sapiens) (UniProt O94907); experiment: DKK1 binders on small-molecule microarrays, primary screen, biochemical, small-molecule microarray, 635 nm fluorescence scan (AID 1106); details: DKK1 binding, higher = more signal;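 note: score merges emission near 667 nm with signal to noise over three replicate slides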
[10] = system: Inhibin beta A chain (activin A); experiment: INHBA (activin A) binders on microarrays, primary screen, biochemical, small-molecule microarray, 635 nm fluorescence scan (AID 1107); details: small-molecule microarray binding, higher = more signal;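 note: mouse activin A protein probed at 4.33 µg/mL on printed slides; score merges bound-protein fluorescence near 667 nm with spot signal-to-noise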

Chain of Dickkopf-related protein 1 (Homo sapiens) (O94907 whole entry, looked up): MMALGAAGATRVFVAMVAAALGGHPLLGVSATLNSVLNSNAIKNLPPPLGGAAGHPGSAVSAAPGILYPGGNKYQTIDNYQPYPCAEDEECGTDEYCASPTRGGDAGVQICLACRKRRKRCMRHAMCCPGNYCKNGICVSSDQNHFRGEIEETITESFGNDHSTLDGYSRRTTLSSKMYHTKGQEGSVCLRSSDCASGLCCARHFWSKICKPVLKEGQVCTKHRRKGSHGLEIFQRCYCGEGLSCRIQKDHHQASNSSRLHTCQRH
Chain of Fibroblast growth factor 10 (Homo sapiens) (O15520 whole entry, looked up): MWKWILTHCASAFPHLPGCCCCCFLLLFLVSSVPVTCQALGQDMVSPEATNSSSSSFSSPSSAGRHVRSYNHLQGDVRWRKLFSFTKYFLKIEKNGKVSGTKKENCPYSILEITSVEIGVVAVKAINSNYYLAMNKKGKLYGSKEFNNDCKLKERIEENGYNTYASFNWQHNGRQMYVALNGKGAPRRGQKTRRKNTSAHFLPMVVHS
Chain of Epidermal growth factor receptor (Homo sapiens) (P00533 whole entry, looked up): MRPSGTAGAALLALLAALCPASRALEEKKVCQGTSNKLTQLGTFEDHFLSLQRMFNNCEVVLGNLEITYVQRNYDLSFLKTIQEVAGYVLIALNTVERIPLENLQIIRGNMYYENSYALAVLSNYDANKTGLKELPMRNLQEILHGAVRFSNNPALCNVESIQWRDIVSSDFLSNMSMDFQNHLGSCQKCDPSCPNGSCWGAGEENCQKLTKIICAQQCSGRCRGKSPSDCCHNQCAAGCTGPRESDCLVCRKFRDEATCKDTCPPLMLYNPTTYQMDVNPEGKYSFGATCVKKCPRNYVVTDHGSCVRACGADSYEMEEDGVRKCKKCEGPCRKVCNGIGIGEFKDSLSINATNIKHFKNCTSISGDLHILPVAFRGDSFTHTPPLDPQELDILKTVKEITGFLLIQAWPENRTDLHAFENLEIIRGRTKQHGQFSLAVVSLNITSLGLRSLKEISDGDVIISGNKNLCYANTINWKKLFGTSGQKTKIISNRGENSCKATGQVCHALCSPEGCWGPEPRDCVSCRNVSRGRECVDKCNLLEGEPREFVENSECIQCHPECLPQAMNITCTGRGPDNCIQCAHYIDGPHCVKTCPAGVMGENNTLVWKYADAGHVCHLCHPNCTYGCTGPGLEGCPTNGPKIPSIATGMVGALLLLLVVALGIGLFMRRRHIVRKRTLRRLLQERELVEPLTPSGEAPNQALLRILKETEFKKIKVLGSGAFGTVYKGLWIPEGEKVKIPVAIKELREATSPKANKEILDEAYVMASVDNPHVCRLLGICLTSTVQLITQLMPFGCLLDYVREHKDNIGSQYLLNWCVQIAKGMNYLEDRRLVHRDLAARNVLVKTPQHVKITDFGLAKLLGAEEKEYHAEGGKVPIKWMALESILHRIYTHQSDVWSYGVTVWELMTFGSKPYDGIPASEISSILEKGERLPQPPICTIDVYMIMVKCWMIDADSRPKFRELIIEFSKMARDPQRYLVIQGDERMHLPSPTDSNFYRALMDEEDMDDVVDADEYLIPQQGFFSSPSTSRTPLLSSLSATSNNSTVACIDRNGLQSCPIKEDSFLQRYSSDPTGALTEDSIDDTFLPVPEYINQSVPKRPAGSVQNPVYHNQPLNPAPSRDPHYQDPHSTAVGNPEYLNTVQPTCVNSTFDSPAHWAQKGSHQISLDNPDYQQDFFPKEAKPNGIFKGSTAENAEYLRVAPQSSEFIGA
Chain of Follistatin-related protein 3 (Homo sapiens) (O95633 whole entry, looked up): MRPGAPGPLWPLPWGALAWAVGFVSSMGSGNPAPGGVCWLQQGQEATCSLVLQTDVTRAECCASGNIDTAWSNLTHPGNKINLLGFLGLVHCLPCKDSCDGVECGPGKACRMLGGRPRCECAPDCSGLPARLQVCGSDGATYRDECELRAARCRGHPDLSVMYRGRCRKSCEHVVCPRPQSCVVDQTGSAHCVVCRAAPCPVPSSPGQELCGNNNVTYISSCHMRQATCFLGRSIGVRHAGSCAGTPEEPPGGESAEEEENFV

SMILES	composite z-score [1]	composite z-score [2]	composite z-score [3]	z-score [4]	composite z-score [5]	composite z-score [6]	composite z-score [7]	composite z-score [8]	composite z-score [9]	composite z-score [10]
CC(C)CON=C1C[C@@H](O)[C@@H](O)[C@@H]2[C@@H]3C(=O)N(C[C@@H]4CCCO4)C(=O)[C@@H]3CC[C@@H]12	0.0599	0.52	0.0562	0.926 (inactive)	-0.231	-0.622	-0.151	-0.336	-0.554	-0.148
CCOC(=O)[C@H](CC(C)C)NC(=O)CCC1CC(OC(=O)NCCc2ccc(F)cc2)CC2(CCCC(COC(=O)NCCc3ccccc3OC)O2)O1 (stereo not given in full)	0.82	-0.186	-0.313	-0.135 (inactive)	0.768	0.773	0.603	0.744	0.526	-0.0274
COC(=O)[C@@H]1CC[C@H](C)[C@@H](c2ccc(C)cc2)N1C(=O)c1ccc(C=NO[C@H](C)c2cn([C@@H]3COC[C@H]3O)nn2)cc1	0.266	-0.132	-0.369	0.0134 (inactive)	0.718	0.891	0.67	0.66	0.831	-1.14
Cc1ccc(S(=O)(=O)NC(CCc2ccccc2)CC(=O)C(C)(C)C)cc1 (stereo not given)	0.491	-0.32	-0.459	-0.327 (inactive)	0.465	0.667	0.589	0.758	0.661	-0.114
COC(=O)CC=C[C@@H](C)[C@@H](C=NOC[C@H]1O[C@H](c2ccccc2)C=C[C@@H]1Oc1ccc(OC)cc1)NS(=O)(=O)c1ccc(C)cc1	-0.611	0.0033	0.674	0.00198 (inactive)	-0.858	-1.78	-0.873	-1.2	-0.462	0.797
CC(CCN1CCc2nc(-c3ccccc3)c(-c3ccccc3)cc2C1)=NOC[C@@H](O)COCc1ccco1	0.752	-0.131	-0.614	0.0302 (inactive)	0.52	0.814	0.377	0.776	1.08	1.48
CCOC(=O)[C@H](Cc1ccccc1)NC(=O)CCC1CC(OC(=O)NCc2cccc3ccccc23)CC2(CCCC(COC(=O)NCc3cccc(C(F)(F)F)c3)O2)O1 (stereo not given in full)	0.532	-0.181	-0.172	-0.247 (inactive)	0.152	-0.189	-0.185	-0.278	0.025	-0.151
C=CC[C@@H]1C=C[C@H](ON=C(C)CCN2CCc3nc(-c4ccccc4)c(-c4ccccc4)cc3C2)[C@@H](CO)O1	0.775	-0.243	-0.574	0.0139 (inactive)	0.524	0.702	0.359	0.808	0.627	1.07
COC(=O)[C@H]1[C@@H](O)[C@@]2(O)c3ccccc3O[C@@]2(c2ccccc2)[C@@H]1c1ccccc1	-0.125	-0.12	-0.535	0.217 (inactive)	0.0746	-0.0393	0.396	-0.134	0.384	-0.011
CCOC(=O)[C@H](Cc1ccccc1)NC(=O)CCC1CC(OC(=O)NCCc2ccc(F)cc2)CC2(CCCC(COC(=O)NCC3CCCCC3)O2)O1 (stereo not given in full)	0.711	-0.184	-0.761	-0.308 (inactive)	1.03	1.24	0.53	1.2	1.33	0.0408
CC(C)CON=C1C[C@@H](O)[C@@H](O)[C@@H]2[C@@H]3C(=O)N(C4CCCCC4)C(=O)[C@@H]3CC[C@@H]12	1.17	-0.22	-0.198	0.353 (inactive)	-0.0852	-0.925	-0.305	-0.504	-0.607	-0.164
CO[C@H]1COC(=O)CC=C[C@@H](C)[C@H](OC)COC(=O)[C@@H]2CCCN2C(=O)CC=C[C@@H]1C	0.686	-0.382	-1.14	0.308 (inactive)	0.892	0.78	1.13	1.49	1.16	1.13
CO[C@H]1COC(=O)[C@H](C)NC(=O)[C@@H](C)COC(=O)[C@H]2CCCN2C(=O)CC=C[C@H]1C	-0.139	-0.377	-0.823	-0.447 (inactive)	0.764	0.945	0.627	0.736	1.55	-0.252
COC(=O)[C@@H]1CC[C@H](C)[C@@H](c2ccc(C)cc2)N1C(=O)c1ccc(C=NO[C@@H](C)c2cn([C@H](CO)Cc3ccccc3)nn2)cc1	1.03	-0.0212	-0.925	-0.746 (inactive)	1.09	1.16	0.797	1.17	1.22	-0.116
CCOC(=O)NN=C1C[C@@H](O)[C@@H](O)[C@@H]2[C@@H]3C(=O)N([C@@H](C)c4ccccc4)C(=O)[C@@H]3CC[C@@H]12	0.799	-0.315	-0.677	1.31 (inactive)	0.725	1.12	1.09	1.34	0.867	1.43
CC(CCN1CCCc2nc(C)c(C)cc21)=NO[C@@H](C)c1cc(-c2c(C)cc(C)cc2C)no1	0.739	0.0311	-0.648	-0.408 (inactive)	0.322	0.525	-0.0398	0.293	0.41	0.881
O=C1C=C[C@@H](O)[C@@H]2[C@@H]3C(=O)N(C[C@@H]4CCCO4)C(=O)[C@@H]3CC[C@@H]12	0.27	-0.0602	-0.454	0.186 (inactive)	0.513	0.496	0.645	0.591	1.17	0.451
COc1cc(O)c(C(=O)C=Cc2ccc3c(c2)OCO3)c(OC)c1	0.188	-0.323	-0.379	-0.00405 (inactive)	0.772	-0.729	-0.229	-0.0642	0.115	0.551
C=CC1=C[C@H](O)[C@@H]2O[C@@H]2C12OCCCO2	0.139	-0.296	-0.136	0.404 (inactive)	0.351	1.03	-0.547	-0.0047	-0.137	0.551
CCOC(=O)[C@H](CC(C)C)NC(=O)CCC1CC(OC(=O)NCc2cccc3ccccc23)CC2(CCCC(COC(=O)NCCC(C)C)O2)O1 (stereo not given in full)	1.49	-0.203	-0.196	-2.95 (inactive)	0.335	-0.229	0.59	0.728	0.418	0.203
COc1cccc([C@H]2Oc3ccc(OC)cc3C(=NOC(C)CN3CCCCc4nc(C)c(C)cc43)[C@@H]2O)c1 (stereo not given in full)	-0.0106	-0.151	-0.223	-0.49 (inactive)	0.422	-0.313	0.132	0.179	0.064	0.937
CC(C)(C)N1C(=O)[C@H]2[C@H]3[C@H](O)[C@H](O)CC(=O)[C@@H]3CC[C@H]2C1=O	0.369	-0.227	-0.658	0.343 (inactive)	0.639	0.239	0.479	0.265	0.711	0.156
CCOC(=O)[C@H](Cc1ccccc1)NC(=O)CCC1CC(OC(=O)NCCc2ccc(F)cc2)CC2(CCCC(COC(=O)NCCc3ccc(Cl)cc3)O2)O1 (stereo not given in full)	0.54	-0.0724	-0.379	-0.0219 (inactive)	0.319	0.691	0.401	0.422	0.555	0.018
COC(=O)CC=C[C@@H](C)[C@@H](C=NOC[C@@H](O)[C@H]1O[C@@H]2OC(C)(C)O[C@@H]2[C@H]1O)NS(=O)(=O)c1ccc(C)cc1	0.698	-0.251	-0.614	0.318 (inactive)	0.504	0.471	0.419	0.427	0.653	-0.0684
Cc1cc2c(nc1C)CCCCN2CC(C)ON=C[C@@H](C)[C@H](OCc1ccccc1)C(C)C (stereo not given in full)	-0.504	-0.873	-0.122	-0.037 (inactive)	-1.92	-1.05	-1.85	-0.934	-0.969	0.911
CCN1C(=O)[C@H]2[C@H]3[C@H](O)[C@H](O)CC(=O)[C@H]3CC[C@H]2C1=O	0.519	-0.106	-0.721	0.691 (inactive)	0.406	0.713	0.371	0.396	0.776	-0.249
COC(=O)[C@@H]1CC[C@H](C)[C@@H](c2ccc(C)cc2)N1C(=O)c1ccc(C=NOCC[C@@H]2C=C[C@H](OC(C)=O)[C@@H](COC(C)=O)O2)cc1	0.35	-0.33	-0.684	0.566 (inactive)	0.402	0.637	0.49	0.644	0.948	0.323

Reference: PubChem BioAssay
